The source of these data is PubChem BioAssay (NCI).

Molecules are shown by their SMILES. Values joined by “and” are separate entries in the source; they are usually repeats but may differ in a detail not shown here. Identical values can stand only once. This is part of a sample that, as a whole, favours compounds with a hit. Of some 83,000 tested, about 20% had one in any assay.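 The endpoint reported here, percent growth, reads 100 for growth as untreated, 0 for no net growth and -100 for all cells dead.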 Active and inactive are the calls of the source. The calls were made as follows: active = growth percent below 10; inactive = the rest.

One test deals with MDA-MB-435 melanoma. The experiment in a line: NCI-60 one-dose screen, 48 h (100 = growth as untreated, 0 = no growth, -100 = all killed). Conditions: 10 µM unless noted.
Consider `CC(=C(c1ccc(OCCCN(C)C)cc1)c1ccc(OCCCN(C)C)cc1)c1ccc(Cl)cc1`, for which the growth is 89.3% (inactive).
In the case of `CCc1cc2c(cc1Cl)nc1c(=O)[nH]c(=O)nc-1n2CCOCC(C)(C)C`, the growth is 33.5% (inactive).
For the molecule `COc1ccc(/C=N/N=C(/c2ccccc2)c2ccc3nc(-c4ccc(Cl)cc4)[nH]c3c2)cc1`, the growth was 85% (inactive).
On the same count and under the same terms, then `Cc1[nH]c(C(=O)Nc2ccc(S(=O)(=O)N3CCCCC3)cc2OCCOCCOCCOCCOCCOCCOCCOCCOCCOc2cc(S(=O)(=O)N3CCCCC3)ccc2NC(=O)c2[nH]c(C)c3c2CCCCC3=O)c2c1C(=O)CCCC2`, with 18% (inactive).
In the case of `Cc1csc(/N=C(N)/N=C(\N)c2cccc(C#N)c2)n1`, the growth was -6.51% (active).
`CC1(C)CC[C@]23CC[C@]4(C)[C@H](CC[C@@H]5[C@@]6(C)CC[C@H](NCO)C(C)(C)[C@@H]6CC[C@]54C)[C@H]2[C@H]1OC3`: the growth is 38.8% (inactive).
`NC1CC2(CCN(c3cnc(C(=O)Nc4cc(F)cc5cccnc45)cn3)CC2)C1`: the growth is 70.9% (inactive).
On to `COc1ccc(-c2cc(-c3ccc(N4CCOCC4)cc3)n3c(n2)nc2ccccc23)cc1OC`, for which the growth is 93.1% (inactive).
Turning to `CN1CCC[C@]2(C)[C@H]3CC[C@@H]4[C@@H]5[C@H]6OC[C@@]5(CCC6(C)C)CC[C@@]4(C)[C@]3(C)CC[C@H]2C1(C)C`, the growth is 69.8% (inactive).

The next test relates to SW-620 colon. Described as above. To be noted: 10 µM unless noted.
`c1ccc(-c2cn3c(-c4c[nH]c5ccccc45)csc3n2)cc1`: the growth is 72.1% (inactive).
For the molecule `O=C(/C=C/c1ccccc1Cl)Nc1ncc(Cc2cc(Cl)ccc2Cl)s1`, the growth is 14.3% (inactive).
In the case of `O=C(CCCCCCNC(=O)c1csc(Br)n1)NO`, the growth was 7.18% (active).
Take `CCOC(=O)c1cnc2c(-c3ccc(Cl)c(Cl)c3)cnn2c1`: the growth is 42.3% (inactive).
With `Cc1csc(/N=C(N)/N=C(\N)c2cccc(Br)c2)n1`, the growth is 84.4% (inactive).
Same read-out and setting: then `CN1CCN(c2ccc(Nc3nc(NCCNC(=O)c4ccccc4)c4sccc4n3)cc2)CC1`, with 49.1% (inactive); and `C#Cc1cc(OC)c(C(=O)Nc2ccc(F)cc2C(=O)Nc2cccc(S(=O)(=O)C(F)(F)F)c2)cn1`, with 5.83% (active).
In the case of `CCCN1C=C/C(=C\C(=O)n2ccc3ccccc32)c2ccccc21`, the growth was 86.6% (inactive).
As to `CNC(=O)c1cc(-n2ccc3cc(NC(=O)Nc4ccc(N5CCN(C)CC5)c(C(F)(F)F)c4)ccc32)ccn1`, the growth is 21.5% (inactive).
Still for that read-out and setting: under `Fc1cc(F)cc(NNC(=S)c2ccccc2)c1` stands 58% (inactive); under `CCCCCCCCCCCC(=O)NC(C)(C)C(=O)N1CCCC1C(=O)NC(C)(C)C(=O)NC(C)(C)C(=O)N1CCCC1C(=O)NC(C)(C)C(=O)NC(C)(C)C(=O)N1CCCC1C(=O)NC(C)C(=O)NCCC(=O)NC(C)C(=O)NC(C)(C)C(=O)NC(C)(C)C(=O)NC(C)(C)C(=O)NCCC(=O)NC(C)(C)C(=O)NC(C)(C)C(=O)NC(C)(C)C(=O)NC(C)C(=O)NCCC(=O)O` (centres undefined), -92.3% (active); under `CC[C@]12C=CCN3CC[C@@]4(c5ccc(OC)cc5N(C)[C@H]4[C@@](O)(C(=O)OC)[C@@H]1OC(=O)CCN1CCc4ccccc4C1)[C@@H]32`, 95.6% (inactive).
Take `O=C(CCCCCCNC(=O)C(O)(O)C(F)(F)F)Nc1ccc(-c2ccccc2)cc1`: the growth was 2.53% (active).
Still for that read-out and setting: under `Brc1cccc(-c2cc(-c3cnc4c(c3)OCCO4)n[nH]2)c1` stands 25.3% (inactive).
In the case of `CS(=O)(=O)c1ccc(/C(=N/N=C(N)N)c2ccc(Cl)cc2)cc1`, the growth is 74.6% (inactive).
On to `CCN1CCN(c2ccc(NC(=O)Nc3ccc4c(ccn4-c4ccnc(C(=O)NC)c4)c3)cc2C(F)(F)F)CC1`, for which the growth was -56.2% (active).
As for `Cc1ccc2c(n1)C(=O)C(Cl)=C(Nc1ccc(C#N)cc1)C2=O`, the growth was -23.1% (active).
Same read-out and setting: under `NS(=O)(=O)c1ccc(Nc2nc(Nc3ccccc3)nc(N3N=C(c4ccc(Cl)cc4)CC3c3ccc(Cl)cc3)n2)cc1` (centres undefined) stands 54.4% (inactive); under `COC(=O)c1cccc(NC2=C(Cl)C(=O)c3nc(C)ccc3C2=O)c1`, 0.0392% (active); under `C#CCN(C)CCCOc1ccc(NCc2ccc(/C=C/C(=O)NO)cc2)cc1Cl`, 10.1% (inactive).
For the molecule `Cc1nc(N)sc1-c1csc(Nc2ccc(C(F)(F)F)cc2)n1`, the growth was 20.6% (inactive).
`COc1ccc(-c2nc(C#N)c(N3CCC(S(=O)(=O)N4CCOCC4)CC3)o2)cc1`: the growth was 95.7% (inactive).
Same read-out and setting: under `O=C(CCCCCCN1CC(=O)N2[C@@H](c3ccc(Cl)s3)c3[nH]c4ccccc4c3C[C@H]2C1=O)NO` stands 33.2% (inactive).
Consider `C#C[C@]1(O)CC[C@H]2[C@@H]3CC=C4c5sc(N(C)c6ccccc6)nc5CC[C@]4(C)[C@H]3CC[C@@]21C`, for which the growth is 92.3% (inactive).
Still for that read-out and setting: under `COc1ccc(/C=N/NC(=O)c2c(N)nn(C)c2Nc2ccccc2)cc1Oc1ccccc1` stands 100% (inactive); under `CCOC(=O)c1cccc(NC2=C(Cl)C(=O)C(C)=C(C)C2=O)c1`, 100% (inactive); under `Cc1ccc(NC(=O)Nc2nc3ccc([N+](=O)[O-])cc3s2)cc1`, 8.56% (active).
The same measure, in the same setting: under `Oc1[nH]c2ccc(Cl)cc2c1N=Nc1nc(N=Nc2c(O)[nH]c3ccc(Cl)cc23)nc(N2CCOCC2)n1` stands 74.3% (inactive); under `C[C@H](Nc1ncnc2ccc(-c3cnc(Cl)c(NS(C)(=O)=O)c3)cc12)c1ccccc1`, 1.48% (active).
Regarding `Brc1ccc(-c2cc(-c3ccc4c(c3)OCCO4)n[nH]2)s1`, the growth was 34.7% (inactive).
In the case of `C/C=C/CC(C)C(O)[C@H](NC(=O)[C@@H]1CCCN1C(=O)[C@](C)(CC)NC(=O)CCCCCCCCC)C(=O)N[C@@](C)(CC)C(=O)N[C@@H](CCC(N)=O)C(=O)N[C@H](CCC(N)=O)C(=O)NC(C)(C)C(=O)NC(C)(C)C(=O)N[C@@H](CCC(N)=O)C(=O)N[C@H](CC(C)C)C(=O)N[C@H](CO)CC(C)C` (some centres undefined), the growth is 83.1% (inactive) and 14.5% (inactive).
Regarding `CC(=C(c1ccc(OCCCN(C)C)cc1)c1ccc(OCCCN(C)C)cc1)c1ccc(Cl)cc1`, the growth was 87.8% (inactive).
With `CCc1cc2c(cc1Cl)nc1c(=O)[nH]c(=O)nc-1n2CCOCC(C)(C)C`, the growth is 89.5% (inactive).
Turning to `COc1ccc(/C=N/N=C(/c2ccccc2)c2ccc3nc(-c4ccc(Cl)cc4)[nH]c3c2)cc1`, the growth is 88.3% (inactive).
Take `Cc1[nH]c(C(=O)Nc2ccc(S(=O)(=O)N3CCCCC3)cc2OCCOCCOCCOCCOCCOCCOCCOCCOCCOc2cc(S(=O)(=O)N3CCCCC3)ccc2NC(=O)c2[nH]c(C)c3c2CCCCC3=O)c2c1C(=O)CCCC2`: the growth was 37.6% (inactive).
On the same count and under the same terms, under `Cc1csc(/N=C(N)/N=C(\N)c2cccc(C#N)c2)n1` stands 44.4% (inactive); under `CC1(C)CC[C@]23CC[C@]4(C)[C@H](CC[C@@H]5[C@@]6(C)CC[C@H](NCO)C(C)(C)[C@@H]6CC[C@]54C)[C@H]2[C@H]1OC3`, -73.5% (active).
Same read-out and setting: then `NC1CC2(CCN(c3cnc(C(=O)Nc4cc(F)cc5cccnc45)cn3)CC2)C1`, with 42.8% (inactive); and `COc1ccc(-c2cc(-c3ccc(N4CCOCC4)cc3)n3c(n2)nc2ccccc23)cc1OC`, with 99.2% (inactive).
Regarding `CN1CCC[C@]2(C)[C@H]3CC[C@@H]4[C@@H]5[C@H]6OC[C@@]5(CCC6(C)C)CC[C@@]4(C)[C@]3(C)CC[C@H]2C1(C)C`, the growth is 23.2% (inactive).
